This note sets out measurements from ChEMBL document CHEMBL3988442, “University of Dundee, Small-Polar-MMV Screening Library” (2021).

For some of these results: Results with a measured potency or affinity are listed apart.

Design in all cases: scale not given: direction of the effect not stated beside the values
In test [1] the target is Protein translocase subunit SecA (Escherichia coli (strain K12)) (UniProt P10408). Put plainly: Assay to Identify E. coli SecA ATPase Inhibitors. The class given is functional. Particulars: 30 µM.
The target of test [2] is T1, Ubiquitin-activating enzyme e1, putative (Leishmania donovani (strain BPK282A1)) (UniProt E9BSI1).
T1 sequence (whole entry): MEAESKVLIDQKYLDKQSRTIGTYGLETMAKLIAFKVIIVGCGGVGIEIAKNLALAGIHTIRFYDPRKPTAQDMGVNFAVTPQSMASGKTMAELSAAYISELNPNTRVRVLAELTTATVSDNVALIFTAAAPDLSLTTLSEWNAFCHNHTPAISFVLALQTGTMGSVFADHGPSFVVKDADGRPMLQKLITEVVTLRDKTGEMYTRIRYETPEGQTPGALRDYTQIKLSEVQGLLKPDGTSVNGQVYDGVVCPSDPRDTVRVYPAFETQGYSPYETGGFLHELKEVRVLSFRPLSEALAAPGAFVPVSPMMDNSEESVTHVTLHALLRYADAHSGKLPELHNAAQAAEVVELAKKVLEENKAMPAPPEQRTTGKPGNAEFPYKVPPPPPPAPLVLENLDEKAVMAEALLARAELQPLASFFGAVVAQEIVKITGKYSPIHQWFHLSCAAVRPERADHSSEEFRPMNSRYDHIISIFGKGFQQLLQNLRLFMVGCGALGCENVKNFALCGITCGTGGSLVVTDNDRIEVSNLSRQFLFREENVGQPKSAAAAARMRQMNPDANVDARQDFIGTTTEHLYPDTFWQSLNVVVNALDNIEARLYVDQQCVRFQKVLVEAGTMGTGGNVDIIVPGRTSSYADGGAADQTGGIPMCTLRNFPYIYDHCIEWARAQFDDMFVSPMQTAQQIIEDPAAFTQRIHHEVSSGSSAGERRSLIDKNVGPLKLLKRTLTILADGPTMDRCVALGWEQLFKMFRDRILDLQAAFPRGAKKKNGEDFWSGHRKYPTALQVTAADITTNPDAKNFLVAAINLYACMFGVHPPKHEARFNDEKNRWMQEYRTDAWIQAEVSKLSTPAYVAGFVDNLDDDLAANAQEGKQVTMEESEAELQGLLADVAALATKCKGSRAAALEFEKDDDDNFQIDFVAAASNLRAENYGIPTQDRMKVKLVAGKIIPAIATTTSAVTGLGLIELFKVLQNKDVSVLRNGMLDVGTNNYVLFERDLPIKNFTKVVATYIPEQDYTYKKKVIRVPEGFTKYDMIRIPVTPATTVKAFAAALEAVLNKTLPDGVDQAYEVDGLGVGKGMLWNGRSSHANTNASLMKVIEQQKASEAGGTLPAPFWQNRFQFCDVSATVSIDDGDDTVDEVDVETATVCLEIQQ
Briefly: Leishmania donovani Ubiquitin Activating Enzyme (LdE1). Particulars: 30 µM. The class given is functional.

Test [3] deals with AMP-activated protein kinase, AMPK (Homo sapiens) (UniProt P54646+O43741+P54619+Q9UGJ0+Q9Y478+Q13131+Q9UGI9). Briefly: AMP-dependent Kinase enzyme assay. An in vitro enzyme assay that detects ADP turnover that is directly proportional to AMPK activity. This uses naive AMPK that is activated during the assay with MK-8722. It is filed as functional. The note with it: 30 µM.
Test [4] has as its target Sialic acid-binding Ig-like lectin 9 (Homo sapiens) (UniProt Q9Y336). Briefly: Hs-Siglec9 ALPHAscreen SOP 20170721. Particulars: 10 µM. In general terms: In Alpha technology, singlet oxygen from a donor bead excites a nearby acceptor bead.
Another test concerns Trypanosoma cruzi. Put plainly: Trypanosoma cruzi phosphomannomutase and mannose-1-phosphate guanylyltransferase assay. It is filed as functional. Particulars: 10 µM.
Test [5] concerns the target T2, Arginase-2, mitochondrial (Homo sapiens) (UniProt P78540).
T2 sequence (whole entry): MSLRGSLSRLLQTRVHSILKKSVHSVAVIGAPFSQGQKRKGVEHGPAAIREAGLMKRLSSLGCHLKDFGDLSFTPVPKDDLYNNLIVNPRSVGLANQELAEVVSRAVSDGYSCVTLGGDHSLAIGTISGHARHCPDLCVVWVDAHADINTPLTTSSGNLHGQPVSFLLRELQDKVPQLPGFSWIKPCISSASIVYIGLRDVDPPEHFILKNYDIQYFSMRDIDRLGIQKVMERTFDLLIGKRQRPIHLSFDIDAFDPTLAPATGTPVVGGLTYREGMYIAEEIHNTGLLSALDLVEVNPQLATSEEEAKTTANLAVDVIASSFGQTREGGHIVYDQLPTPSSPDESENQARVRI
Briefly: in vitro enzyme assay to detect the production of urea directly proportional to the activity of Arginase II. Also: in the data most compounds retested in dose-response had high values. It is filed as functional. Particulars: 33.3 µM.

In test [6] the target is T3, Proteasome subunit beta (Trypanosoma cruzi) (UniProt O96673).
T3 sequence (whole entry): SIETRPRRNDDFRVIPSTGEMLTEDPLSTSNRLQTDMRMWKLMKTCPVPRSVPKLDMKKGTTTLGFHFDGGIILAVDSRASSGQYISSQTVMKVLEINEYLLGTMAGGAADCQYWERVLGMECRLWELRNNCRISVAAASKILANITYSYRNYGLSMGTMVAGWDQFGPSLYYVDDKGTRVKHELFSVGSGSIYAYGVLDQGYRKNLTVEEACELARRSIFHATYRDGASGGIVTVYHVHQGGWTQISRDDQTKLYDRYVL
Put plainly: Trypanosoma cruzi proteasome chymotrypsin-like activity (TcProtChymo) assay. Also: in the data most compounds retested in dose-response had high values. The class given is functional. Particulars: 9.37 µM.

For the next test, the species on record is Homo sapiens. Briefly: To identify inhibition of the IFN signalling (Jak-Stat) pathway via expression of an eGFP reporter gene under the control of an IFN-stimulated response element (ISRE) containing MxA promoter. Particulars: 30 µM. The class given is functional. On the technique in general: In a reporter assay the amount or activity of a reporter protein is the signal.

Test [7] deals with T4, Tyrosyl-tRNA synthetase, putative (Trypanosoma cruzi (strain CL Brener)) (UniProt Q4DSP6).
T4 sequence (whole entry): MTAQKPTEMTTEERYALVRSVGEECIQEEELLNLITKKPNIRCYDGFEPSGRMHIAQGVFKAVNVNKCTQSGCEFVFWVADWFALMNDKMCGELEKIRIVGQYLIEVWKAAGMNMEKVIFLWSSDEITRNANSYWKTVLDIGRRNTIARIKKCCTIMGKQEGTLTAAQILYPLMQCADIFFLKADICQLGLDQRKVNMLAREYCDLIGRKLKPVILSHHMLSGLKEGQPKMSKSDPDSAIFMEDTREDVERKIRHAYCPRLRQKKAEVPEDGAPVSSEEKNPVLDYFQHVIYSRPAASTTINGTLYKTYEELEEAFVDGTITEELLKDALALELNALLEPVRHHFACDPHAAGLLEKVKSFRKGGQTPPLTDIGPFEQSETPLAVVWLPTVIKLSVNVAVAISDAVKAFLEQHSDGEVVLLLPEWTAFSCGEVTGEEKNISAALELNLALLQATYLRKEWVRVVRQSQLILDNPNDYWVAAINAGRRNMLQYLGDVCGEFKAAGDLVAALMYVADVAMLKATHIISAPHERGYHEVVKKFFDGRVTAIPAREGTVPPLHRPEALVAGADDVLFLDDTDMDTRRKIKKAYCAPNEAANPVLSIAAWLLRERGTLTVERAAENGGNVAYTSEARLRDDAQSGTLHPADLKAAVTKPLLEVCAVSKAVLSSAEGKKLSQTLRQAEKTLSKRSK
Briefly: Trypanosoma cruzi tyrosyl tRNA synthetase (TcYRS) _High Tyrosine SOP. Also: in the data most compounds retested in dose-response had high values. Particulars: 30 µM. It is filed as functional.

Test [8] concerns the target T4, Tyrosyl-tRNA synthetase, putative (Trypanosoma cruzi (strain CL Brener)). Briefly: Trypanosoma cruzi tyrosyl tRNA synthetase (TcYRS) SOP. It is filed as functional. The note with it: 30 µM.
In test [9] the target is Chromo domain-containing protein 1 (Saccharomyces cerevisiae (strain ATCC 204508 / S288c) (Baker's yeast)) (UniProt P32657). Put plainly: ScCHD-1 Enzyme Inhibition Assay. Also: in the data most compounds retested in dose-response had high values. It is filed as functional. Particulars: 30 µM.
Chain of Chromo domain-containing protein 1 (Saccharomyces cerevisiae (strain ATCC 204508 / S288c) (Baker's yeast)) (P32657 whole entry, the tested form may be a part): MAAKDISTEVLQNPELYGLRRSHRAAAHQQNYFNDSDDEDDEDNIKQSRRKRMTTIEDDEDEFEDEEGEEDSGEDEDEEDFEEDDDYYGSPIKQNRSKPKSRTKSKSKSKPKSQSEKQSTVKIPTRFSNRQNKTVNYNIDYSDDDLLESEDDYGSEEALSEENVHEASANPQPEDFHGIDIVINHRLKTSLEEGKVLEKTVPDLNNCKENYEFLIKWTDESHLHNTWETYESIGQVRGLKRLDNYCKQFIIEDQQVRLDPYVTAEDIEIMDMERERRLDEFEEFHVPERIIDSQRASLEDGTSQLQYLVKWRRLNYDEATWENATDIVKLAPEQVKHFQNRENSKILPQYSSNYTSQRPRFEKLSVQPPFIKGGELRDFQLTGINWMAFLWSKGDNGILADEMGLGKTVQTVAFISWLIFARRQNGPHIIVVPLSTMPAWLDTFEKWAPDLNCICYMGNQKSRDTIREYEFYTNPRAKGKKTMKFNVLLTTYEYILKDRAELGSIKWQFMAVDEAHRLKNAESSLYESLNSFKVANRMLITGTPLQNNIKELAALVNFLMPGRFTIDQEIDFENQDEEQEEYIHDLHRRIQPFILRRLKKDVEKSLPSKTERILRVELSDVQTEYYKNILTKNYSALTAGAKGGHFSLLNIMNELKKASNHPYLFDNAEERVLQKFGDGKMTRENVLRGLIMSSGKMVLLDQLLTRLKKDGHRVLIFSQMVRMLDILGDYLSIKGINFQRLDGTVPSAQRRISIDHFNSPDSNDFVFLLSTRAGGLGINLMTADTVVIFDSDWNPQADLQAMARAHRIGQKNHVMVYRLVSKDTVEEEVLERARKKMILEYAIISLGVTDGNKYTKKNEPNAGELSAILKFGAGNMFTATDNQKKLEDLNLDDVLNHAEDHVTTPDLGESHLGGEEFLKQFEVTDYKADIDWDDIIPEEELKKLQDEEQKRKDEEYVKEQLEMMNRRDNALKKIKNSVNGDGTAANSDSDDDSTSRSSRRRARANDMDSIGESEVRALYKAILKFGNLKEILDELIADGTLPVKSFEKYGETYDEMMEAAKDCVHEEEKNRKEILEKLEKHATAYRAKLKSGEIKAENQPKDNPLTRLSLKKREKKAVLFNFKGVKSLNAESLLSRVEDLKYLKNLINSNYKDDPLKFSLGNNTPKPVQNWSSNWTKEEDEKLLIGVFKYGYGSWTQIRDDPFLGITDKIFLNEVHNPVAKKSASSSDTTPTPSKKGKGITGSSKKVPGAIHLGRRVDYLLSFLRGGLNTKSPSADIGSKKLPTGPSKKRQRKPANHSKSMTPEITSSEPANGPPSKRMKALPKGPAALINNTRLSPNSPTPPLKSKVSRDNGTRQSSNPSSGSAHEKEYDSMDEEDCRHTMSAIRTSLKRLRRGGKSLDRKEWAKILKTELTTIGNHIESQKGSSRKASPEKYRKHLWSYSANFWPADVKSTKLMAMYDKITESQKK

Chain of Sialic acid-binding Ig-like lectin 9 (Homo sapiens) (Q9Y336 whole entry): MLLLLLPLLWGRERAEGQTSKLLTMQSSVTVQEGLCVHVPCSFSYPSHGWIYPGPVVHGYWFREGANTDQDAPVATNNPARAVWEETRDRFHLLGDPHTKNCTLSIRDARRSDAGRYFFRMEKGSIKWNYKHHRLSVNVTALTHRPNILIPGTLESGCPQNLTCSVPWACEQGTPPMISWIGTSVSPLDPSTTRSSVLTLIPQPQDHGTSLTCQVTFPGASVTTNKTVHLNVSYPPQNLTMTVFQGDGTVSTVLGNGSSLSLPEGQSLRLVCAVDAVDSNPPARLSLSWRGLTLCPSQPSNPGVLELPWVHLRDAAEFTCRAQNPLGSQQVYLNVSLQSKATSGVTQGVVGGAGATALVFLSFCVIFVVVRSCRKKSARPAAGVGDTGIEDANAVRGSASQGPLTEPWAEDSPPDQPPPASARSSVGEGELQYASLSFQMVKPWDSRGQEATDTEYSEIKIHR
Chain of Protein translocase subunit SecA (Escherichia coli (strain K12)) (P10408 whole entry): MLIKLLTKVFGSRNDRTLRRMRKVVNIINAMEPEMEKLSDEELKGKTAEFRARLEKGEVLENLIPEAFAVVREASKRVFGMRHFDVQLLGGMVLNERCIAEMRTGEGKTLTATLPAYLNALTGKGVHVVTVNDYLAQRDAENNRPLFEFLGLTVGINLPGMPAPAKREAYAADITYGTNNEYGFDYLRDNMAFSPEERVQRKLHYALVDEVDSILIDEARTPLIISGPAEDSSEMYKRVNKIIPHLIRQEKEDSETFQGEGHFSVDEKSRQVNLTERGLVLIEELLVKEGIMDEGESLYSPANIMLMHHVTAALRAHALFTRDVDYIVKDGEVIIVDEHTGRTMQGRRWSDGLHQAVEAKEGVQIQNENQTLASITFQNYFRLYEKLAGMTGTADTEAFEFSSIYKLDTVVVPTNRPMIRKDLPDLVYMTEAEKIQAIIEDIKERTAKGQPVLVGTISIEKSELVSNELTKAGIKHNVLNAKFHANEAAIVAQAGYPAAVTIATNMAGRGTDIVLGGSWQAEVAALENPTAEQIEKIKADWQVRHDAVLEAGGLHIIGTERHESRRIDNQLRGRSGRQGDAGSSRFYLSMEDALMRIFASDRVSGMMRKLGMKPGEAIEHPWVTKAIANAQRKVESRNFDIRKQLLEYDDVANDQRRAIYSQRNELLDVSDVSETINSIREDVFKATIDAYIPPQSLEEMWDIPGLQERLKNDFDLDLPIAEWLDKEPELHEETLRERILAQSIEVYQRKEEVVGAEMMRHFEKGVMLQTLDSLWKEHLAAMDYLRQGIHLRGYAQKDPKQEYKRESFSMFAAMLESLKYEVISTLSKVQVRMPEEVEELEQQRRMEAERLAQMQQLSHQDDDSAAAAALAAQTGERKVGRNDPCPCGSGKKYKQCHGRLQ

Take `COc1ccc2c(c1)CN(Cc1nc3c(cnn3C)c(=O)[nH]1)CC2`: the Percent Effect in [1] was -1.51%; in test [2], 15.2%; in test [3] it was -8.08%; in test [4], 0.541%; with Trypanosoma cruzi, 0.85%; in test [5], 2.66%. Also, the Percent Effect in test [6] is 7.45%; in the test filed under Homo sapiens, 8.47%; in test [7] it was 4.43%; in test [8], 21.5%; in test [9], -7.47%.

For the molecule `CCc1nnc(CN(C)c2nc(C(C)C)nc3c2cnn3C)o1`, the Percent Effect in test [1] is 3.23%; in [2] it was 4.17%; in test [3] it was 6.88%; in test [4], -0.661%; in the test with Trypanosoma cruzi, -3.6%; in test [5] it was 2.21%. Besides, the Percent Effect in [6] was 16.8%; in the test filed under Homo sapiens it was -1.37%; in [7], -2.1%; in test [8] it was 2.56%; in [9], 1.23%.

As for `CCc1noc(C(C)N2CCC(NC(=O)c3ccc(C)s3)CC2)n1` (stereo not drawn), the Percent Effect in [1] is -3.18%; in test [2], 7.79%; in test [3], 2.15%; in [4], 19.9%; in the test with Trypanosoma cruzi, 2.65%; in [5], 2.76%. Besides, the Percent Effect was 12.3% in [6]; 17.6% in the test filed under Homo sapiens; 4.3% in [7]; 11.1% in test [8]; -0.98% in test [9].

Consider `Clc1ccccc1-c1nc(CNCCn2cccn2)cs1`, for which the Percent Effect in test [1] is -1.85%; in test [2], -15.8%; in test [3], 2.49%; in test [4] it was -0.874%; in the test on Trypanosoma cruzi it was 9.02%; in test [5] it was 0.383%. The Percent Effect in [6] was determined as 10.9%; in the test filed under Homo sapiens it was 13.7%; in test [7], 9.31%; in test [8] it was 17.1%; in [9] it was 14.2%.

Regarding `O=C(Cc1ccc(F)cc1)N1CCCCC1c1ccn2ccnc2n1` (stereo not drawn), the Percent Effect is -2.25% in test [1]; -1.35% in test [2]; 14.8% in test [3]; 2.79% in [4]; -2.96% in the test on Trypanosoma cruzi; -1.16% in test [5]. Further, the Percent Effect in test [6] was 9.83%; in the test filed under Homo sapiens it was 10.1%; in test [7], 0%; in test [8], -1.3%; in [9] it was -17.6%.

As to `O=C(c1cnccn1)N1CCOCC2(CCN(C3CCOCC3)C2)C1` (stereo not drawn), the Percent Effect is -3.59% in test [1]; 25.3% in test [2]; -6.88% in test [3]; -0.346% in test [4]; 3.54% in the test on Trypanosoma cruzi; -0.528% in test [5]. In addition, the Percent Effect in test [6] is 19.4%; in the test filed under Homo sapiens it was -1.42%; in test [7], 8.47%; in test [8], 15.4%; in [9], -9.96%.

For `c1ccc(CN2CCN(Cc3cscn3)CC2)cc1`, the Percent Effect in [1] is -3.29%; in test [2], 15.6%; in [3] it was 2.52%; in test [4] it was 7.55%; with Trypanosoma cruzi, 0.49%; in test [5], 3.58%. The Percent Effect in test [6] was 7.2%; in the test filed under Homo sapiens it was 7.07%; in [7] it was 8.57%; in [8] it was 18.8%; in test [9] it was -19.7%.

For `O=c1nc(SCc2cccnc2)c2c(n1CCO)CCC2`, the Percent Effect in [1] is -1.99%; in [2] it was 13.7%; in test [3], -3.57%; in test [4], 7.9%; with Trypanosoma cruzi, 0.588%; in test [5], 5%. The Percent Effect in test [6] is 15.8%; in the test filed under Homo sapiens it was 16.7%; in test [7] it was 6.45%; in [8], 15%; in [9] it was -7.2%.
